Experimental data: PubChem BioAssay AID1159580 (chemical genetic matrix, 2015)
“And” between values parts separate entries of the source, which are not always exact repeats. Equal values may be shown once. The whole screen tested about 5,500 compounds, of which about 2,000 (36%) were called active. Inconclusive results (about 18%) are left out. No stated cut-off is given here; in the data, active means normalized growth mostly below about 0.91 (no sharp cut-off); inconclusive means no clear call, values can overlap the other calls; inactive means mostly above about 0.92. Some of the results follow.

Assay: chemical genetic growth profiling, strain panel (AID 1159580);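 further: tested at 20 µM; growth read once vehicle control cultures reached saturation at 30 °C; 1 = growth at the plate median or of vehicle wells; lower values mean less growth of the strain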
Conditions: S. cerevisiae deletion strains, growth OD

Measured: normalized growth

COc1cc(NS(=O)(=O)c2ccc(N)cc2)ncn1
inactive: locus YAL013W, strain DEP1, active compounds read low 0.998 | locus YAL021C, strain ccr4, active compounds read low 0.988 | locus YAL026C, strain drs2, active compounds read low 0.978 | locus YAL030W, strain snc1, active compounds read low 0.999 | locus YBL061C, strain skt5, active compounds read low 0.987 | locus YBR009C, strain hhf1, active compounds read low 0.996 | locus YBR021W, strain FUR4, active compounds read low 1 | locus YBR023C, strain chs3, active compounds read low 0.983 | locus YBR171W, strain sec66, active compounds read low 0.968 | locus YBR229C, strain ROT2, active compounds read low 0.955 | locus YBR231C, strain swc5, active compounds read low 0.979 | locus YBR279W, strain paf1, active compounds read low 0.964 | locus YCL011C, strain gbp2, active compounds read low 0.968 | locus YCL016C, strain dcc1, active compounds read low 0.981 | locus YCL029C, strain bik1, active compounds read low 0.977 | locus YCL061C, strain MRC1, active compounds read low 0.979 | locus YCL069W, strain vba3, active compounds read low 0.98 | locus YCR088W, strain abp1, active compounds read low 0.97 | locus YDL005C, strain med2, active compounds read low 0.978 | locus YDL035C, strain GPR1, active compounds read low 0.993 | locus YDL040C, strain nat1, active compounds read low 0.969 | locus YDL074C, strain BRE1, active compounds read low 0.966 | locus YDL101C, strain DUN1, active compounds read low 0.979 | locus YDL134C, strain PPH21, active compounds read low 1.01 | locus YDL185W, strain tfp1, active compounds read low 0.983 | locus YDL192W, strain arf1, active compounds read low 0.978 | locus YDR001C, strain nth1, active compounds read low 0.973 | locus YDR069C, strain doa4, active compounds read low 1.03 | locus YDR101C, strain arx1, active compounds read low 0.972 | locus YDR137W, strain rgp1, active compounds read low 0.991 | locus YDR159W, strain sac3, active compounds read low 0.916 | locus YDR162C, strain NBP2, active compounds read low 0.995 | locus YDR195W, strain ref2 0.918 | locus YDR297W, strain sur2, active compounds read low 1 | locus YDR318W, strain mcm21, active compounds read low 0.988 | locus YDR334W, strain swr1, active compounds read low 0.948 | locus YDR335W, strain msn5, active compounds read low 0.971 | locus YDR388W, active compounds read low 0.979 | locus YDR392W, strain spt3, active compounds read low 0.982 | locus YDR502C, strain sam2, active compounds read low 0.984 | locus YEL003W, strain gim4, active compounds read low 1 | locus YEL037C, strain rad23, active compounds read low 0.999 | locus YEL061C, strain CIN8 (second series), active compounds read low 0.96 | locus YEL061C, strain CIN8, active compounds read low 0.982 | locus YER015W, strain faa2, active compounds read low 0.984 | locus YER016W, strain bim1, active compounds read low 0.992 | locus YER110C, active compounds read low 0.973 | locus YER111C, strain swi4, active compounds read low 0.968 | locus YER155C, strain BEM2 (second series), active compounds read low 0.975 | locus YER155C, strain BEM2, active compounds read low 1 | locus YER167W, strain BCK2, active compounds read low 0.992 | locus YFR010W, strain ubp6, active compounds read low 0.97 | locus YGL078C, strain dbp3, active compounds read low 0.977 | locus YGL086W, strain mad1, active compounds read low 0.981 | locus YGL167C, strain pmr1, active compounds read low 0.981 | locus YGL173C, strain kem1, active compounds read low 0.993 | locus YGL227W, strain vid30, active compounds read low 0.959 | locus YGL240W, strain doc1, active compounds read low 0.958 | locus YGL248W, strain PDE1, active compounds read low 0.978 | locus YGL253W, strain hxk2, active compounds read low 0.979 | locus YGR078C, strain PAC10, active compounds read low 0.977 | locus YGR135W, strain pre9, active compounds read low 0.999 | locus YGR252W, strain gcn5, active compounds read low 0.987 | locus YHR013C, strain ard1, active compounds read low 0.986 | locus YHR027C, strain rpn1, active compounds read low 0.983 | locus YHR030C, strain SLT2, active compounds read low 0.997 and 0.991 | locus YHR079C, strain IRE1 (second series), active compounds read low 0.99 | locus YHR079C, strain IRE1, active compounds read low 0.97 | locus YHR094C, strain hxt1, active compounds read low 0.987 | locus YHR129C, strain ARP1, active compounds read low 0.995 | locus YHR142W, strain chs7, active compounds read low 0.968 | locus YHR200W, strain rpn10, active compounds read low 0.982 | locus YIL066C, strain RNR3, active compounds read low 0.976 | locus YIL073C, strain SPO22, active compounds read low 1.02 | locus YIL125W, strain kgd1, active compounds read low 0.982 | locus YIR030C, strain dcg1, active compounds read low 0.974 | locus YJL092W, strain hpr5, active compounds read low 0.98 | locus YJL095W, strain BCK1 (second series), active compounds read low 0.976 | locus YJL095W, strain BCK1, active compounds read low 0.989 and 0.983 | locus YJL115W, strain asf1, active compounds read low 0.964 | locus YJL129C, strain trk1, active compounds read low 0.963 | locus YJL134W, strain LCB3, active compounds read low 0.992 | locus YJL154C, strain vps35, active compounds read low 0.971 | locus YJL164C, strain tpk1, active compounds read low 1 | locus YJL166W, strain qcr8, active compounds read low 0.982 | locus YJL168C, strain set2, active compounds read low 0.985 | locus YJL187C, strain SWE1 (second series), active compounds read low 0.962 | locus YJL187C, strain SWE1, active compounds read low 0.981 | locus YJR043C, strain POL32, active compounds read low 0.994 | locus YJR066W, strain TOR1, active compounds read low 0.943
